The source made the active and inactive calls. The call rests on the fitted dose curve.
What follows are compounds tested against Phosphatidylinositol 5-phosphate 4-kinase type-2 beta (Homo sapiens) (UniProt P78356) (assay: qHTS for Inhibitors of PI5P4K: PI5P4K-beta 32P-ATP TLC Secondary Assay for Probe SAR). Conditions: recombinant PI5P4K-beta, 32P-ATP TLC lipid kinase assay.
Excerpt: In addition to finding PI5P, we discovered the type II phosphatidylinositol 5-phosphate 4-kinase (PI5P4K) family (alpha, beta, gamma isoforms) that catalyze the conversion of PI5P to PI(4,5)P2. Alternatively, PI(4,5)P2 can also be synthesized through phosphatidylinositol-4-phosphate (PI4P) by the type I phosphatidylinositol 4-phosphate 5-kinases (PI4P5K). These PI5P4K enzymes therefore represent one way by which cells can regulate endogenous PI5P levels and play important roles in insulin signaling and in stress responses. […] A qHTS PI5P4K-alpha ADP-Glo assay was developed to identify specific modulators of human PI5P4K, phosphatidylinositol-5-phosphate 4-kinase (Type II PIPK). To confirm that the active compounds and their analogs were true and selective inhibitors, a secondary Thin-layer Chromatography (TLC) assays against recombinant PI5P4K-alpha, PI4P5K-alpha or PI5P4K-beta that utilize a radioactively labeled ATP were developed. The data herein is the result of the PI5P4K-beta TLC assay. […]
The kinase reaction was carried out in a total of 50 microL of kinase buffer (50 mM HEPES pH 7.4 and 10 mM MgCl2) containing 20 microM of the lipids that were suspended by sonication. […] The radiolabeled product, PI(4,5)P2, was quantified with a phosphorimager (Molecular Dynamics, STORM840, GE Healthcare, Waukesha, WI, USA).

Phosphatidylinositol 5-phosphate 4-kinase type-2 beta (Homo sapiens), sequence (P78356 whole entry, looked up, canonical isoform): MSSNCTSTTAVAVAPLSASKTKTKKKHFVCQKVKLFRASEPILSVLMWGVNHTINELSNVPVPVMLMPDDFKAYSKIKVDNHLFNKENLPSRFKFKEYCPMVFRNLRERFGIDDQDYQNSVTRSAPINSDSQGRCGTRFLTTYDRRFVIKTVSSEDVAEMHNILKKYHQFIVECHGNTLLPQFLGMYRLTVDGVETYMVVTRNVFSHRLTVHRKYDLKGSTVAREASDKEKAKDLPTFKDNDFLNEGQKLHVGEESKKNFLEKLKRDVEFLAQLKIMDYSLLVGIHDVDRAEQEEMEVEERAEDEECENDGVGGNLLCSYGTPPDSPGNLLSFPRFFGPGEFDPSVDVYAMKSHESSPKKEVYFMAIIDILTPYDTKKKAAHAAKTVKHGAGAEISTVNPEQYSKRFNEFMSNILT

| SMILES | Potency |
| --- | --- |
| O=C1Nc2ccc(C(=O)c3ccco3)cc2/C1=C/c1cc(Cl)c(O)c(Cl)c1 | 890 nM (active) |

— PubChem BioAssay AID743379 (National Center for Advancing Translational Sciences (NCATS), 2014)
